ChEMBL document CHEMBL3988442, “University of Dundee, Small-Polar-MMV Screening Library” (2021)
Screen size: about 48,000 compounds; about 13,000 (27%) showed an effect of 50% or more. The list shows a part of the results.

test system: Wolbachia pipientis; experiment: Anti-Wolbachia Cell-Based Screen; type: functional; parameters: scale not given: in the data most compounds retested in dose-response had high values; conditions: 5 µM

Row | SMILES | Percent Effect
1 | O=C(Nc1cnn(CCN2CCOCC2)c1)c1ccccc1O | -9.189%
2 | NC(=O)C1CCN(CCc2ccc(NC(=O)C3CCC3)cc2)CC1 | -0.7709%
3 | CCCC(=O)Nc1cc2c(cc1OC)NC(=O)CC2c1ccc(CC)o1 (stereo not drawn) | 133.6%
4 | OCc1cc(C2CCCN2c2ncccn2)n[nH]1 (stereo not drawn) | 112%
5 | Cc1c[nH]cc1C(=O)N1CCN(CCc2cccs2)CC1 | -2.994%
6 | Cc1oc(C(=O)O)cc1S(=O)(=O)Nc1cc(Br)ccc1Cl | 106.9%
7 | O=C(NCc1ccco1)C1CCCN1Cc1nc(-c2ccco2)no1 (stereo not drawn) | -1.216%
8 | CNS(=O)(=O)Cc1cccc(CNc2ccc(Cl)cn2)c1 | 7.116%
9 | O=C(CN1CCCNC1=O)N(Cc1ccccc1)CC(F)F | -9.06%
10 | CCCN1CCC(c2nc3ccc(-c4ccccc4)cn3n2)CC1.O=C(O)C(F)(F)F | 132.6%
11 | COc1cccc(CN2CCC3(CC2)CCN(c2ncccn2)C3)c1.O=C(O)C(F)(F)F.O=C(O)C(F)(F)F | 13.94%
12 | CN(C)C(=O)c1nc2c(n1C)CCN(Cc1ccccc1)C2 | 0.7909%
13 | CC(NC(=O)NCC1(N2CCCCC2)CCCCC1)c1nncn1C (stereo not drawn) | 3.494%
14 | Cc1cc(NC(=O)Cc2ccc3c(c2)OCO3)n(C)n1 | 120.5%
15 | CCCN(Cc1cccnc1)Cc1ccc(C2CCCCO2)o1 (stereo not drawn) | 8.313%
16 | Cc1cc(C)c2c(c1)C(CC(=O)O)C(=O)N2 (stereo not drawn) | 1.764%
17 | O=C(c1ccco1)N1CCCC2(CN(Cc3ccoc3)CCO2)C1 (stereo not drawn) | -2.684%
18 | CN1CCC(N(Cc2ccccc2F)C(=O)NCc2ccncc2)CC1 | 10.43%
19 | COC[C@@]12CC[C@@H](N3CCOCC3)C[C@H]1CCN(c1ncccc1Cl)C2 | 19.13%
20 | CC(C)C(=O)N1CCN(S(=O)(=O)C2CC2)CC2(CC(=O)N(C)C2)C1 (stereo not drawn) | -3.068%
21 | CN(C)C(=O)C1CN(Cc2c[nH]cn2)CCN(C2CCOCC2)C1 (stereo not drawn) | -9.527%
22 | CNc1cncc(C2CCCN2Cc2ccnc(N3CCCC3)n2)n1 (stereo not drawn) | 113.8%
23 | Cc1ccc(C(C)(O)CNC(=O)c2scnc2C)o1 (stereo not drawn) | -6.969%

Row | SMILES | Percent Effect
24 | Cc1ccc2nc(CNCCCOc3ccccc3)cc(O)c2c1 [UCSF924] | -20.67%
25 | Cc1cccc(NC(=O)NCC2(N3CCOCC3)CCSC2)c1 (stereo not drawn) | 9.501%
26 | CNc1ccc(C)cc1C(=O)N[C@H]1C[C@H]2CN(C)CCN2C1 | 9.233%
27 | CC(C)C(=O)NCCc1cc2nc(-c3ccncc3)ccn2n1 | 130.4%
28 | Cc1cccc(CN2CCc3ncnc(Oc4cccnc4)c3CC2)n1 | 126.9%
29 | O=C1CCC2(CCCN(C(=O)c3cscn3)C2)CN1CCc1c[nH]cn1 (stereo not drawn) | -10.65%
30 | Nc1cc(C(=O)N2C[C@H]3CC[C@@H]2CN(Cc2cccnc2)C3)ccn1 | -14.93%
31 | O=C(NC1CCN(C(=O)C2CCCCC2)C1)c1ccncc1Cl (stereo not drawn) | 79.99%
32 | CCOC(=O)CNC(=O)N1CCC(OC)c2ccccc2N(C)C(=O)C1 (stereo not drawn) | 109.7%
33 | CC(C)COCC(NC(=O)c1cc[nH]n1)c1ccco1 (stereo not drawn) | 4.731%
34 | Cc1ccc([C@@H]2CN(C(=O)c3cc(C)no3)C[C@H]2NC(=O)C2CC2)cc1 | -6.322%
35 | NC(=O)c1csc(C(=O)N2CCCCC2Cn2cccn2)c1 (stereo not drawn) | -5.921%
36 | COc1ccccc1N1CCC(CNCc2ccc(C#N)cc2)C1 (stereo not drawn) | 109.5%
37 | CS(=O)(=O)N1CC(c2ncn3ccccc23)C1 | 16%
38 | COC(=O)c1cccc(C(=O)NCc2ccc3c(c2)CCCN3C)c1 | 93.26%
39 | Cc1cc(Cc2ccc(F)cc2)cc(C2CCCNC2)n1 (stereo not drawn) | 73.78%
40 | Cc1cc(C)n(C2CCCN(C(=O)c3c(C)c(C)n[nH]c3=O)C2)n1 (stereo not drawn) | -2.25%
41 | COCCN(C)C[C@@H]1CN(Cc2ccnc3ccccc23)C[C@@H]1CO | 90.52%
42 | Cc1ccc(CN(C)C(=O)CN2CCCC2Cn2cccn2)o1 (stereo not drawn) | 15.96%
43 | Cc1nc(CN(C)CC2CCCN2c2cccnn2)nc2ccccc12 (stereo not drawn) | 6.947%
44 | COCC(O)CNC(=O)c1cnc(-c2ccccc2)nc1O (stereo not drawn) | -15.86%
45 | COC(=O)N1CCC(Nc2cccc(F)c2C(C)=O)CC1 | 7.066%
46 | COc1ccc(-n2ncc(C(C)NC3CCOCC3)c2C)cc1 (stereo not drawn) | -6.318%

Row | SMILES | Percent Effect
47 | Clc1cnccc1N1CCCC2(CCCOC2)C1 (stereo not drawn) | -10.01%
48 | CC(C)Cc1cc(NC(=O)c2ccccn2)n(C)n1 | 95.28%
49 | COC(=O)CCC(=O)N1CCC2(CN(Cc3ccccc3)C2)C1 | 108.2%
50 | CCC(=O)c1ccc(OCC(=O)NC(C)c2nnc(C)[nH]2)cc1 (stereo not drawn) | 8.329%
51 | COc1cc2c(cc1CNCc1cccnc1-n1cccn1)OC(C)C2.Cl (stereo not drawn) | 12.76%
52 | CC(C)C(=O)N1CCCN(C(=O)NC2CCc3ccccc3C2)CC1 (stereo not drawn) | 16.47%
53 | CCN1CCN(CC(O)c2ccc(OC(F)(F)F)cc2)CC1 (stereo not drawn) | 1.039%
54 | CC(C)c1nccn1C1CCCN(C(=O)c2cnn(C)c2C2CC2)C1 (stereo not drawn) | -1.568%
55 | CC(C)c1nc(COc2cccc3c2NC(=O)CO3)cs1 | -10.7%
56 | CC(=O)N1CCC(c2nccnc2-c2ccc(C(=O)O)cc2)CC1 | 96%
57 | COc1nc(C)c(C(=O)N2CCc3[nH]nc(Cc4ccccc4)c3C2)s1 | 2.938%
58 | CCn1c(=O)n(CC)c2cc(S(N)(=O)=O)ccc21 | 88.83%
59 | CC(CO)N(C)C(=O)c1cn(-c2ccc(Br)cc2)cn1 (stereo not drawn) | -3.083%
60 | COc1cccc(N2CCN(CC[C@H](O)c3ccccc3)CC2=O)c1 | -29.06%
61 | c1cnnc(N2CCCC(NCc3cccc4c3OCO4)C2)c1 (stereo not drawn) | 3.932%
62 | Cc1ccc(C)c2c(O)cc(CN3CCNC(=O)C3C)nc12 (stereo not drawn) | -11.58%
63 | C[C@H]1CN(c2ccccn2)C[C@@]12CCN(Cc1cccnc1)C2=O.O=C(O)C(F)(F)F.O=C(O)C(F)(F)F | 111.4%
64 | Cc1nc(COCc2cnc3n2CCN(C(=O)C2CC2)C3C)cs1 (stereo not drawn) | -5.573%
65 | COc1ccc(OCCNC(=O)c2ccc3c(=O)[nH][nH]c(=O)c3c2)cc1 | 4.909%
66 | O=C(c1cc(-c2cccs2)nc2ccccc12)N1CCN(CCO)CC1 | 26.12%
67 | Cc1[nH]n(-c2ccccc2)c2nnc(N)c1-2 | -6.219%
68 | Cc1[nH]nc(CCC(=O)N2CCCC(OCc3cccnc3)C2)c1C (stereo not drawn) | 1.428%
